# Screening data (PubChem)
# ELG1 repair inh: ELG1-dependent DNA repair inhibition | HEK293T ELG1-luciferase reporter, luminescence, 16 h; DNA damage induced by 5-fluorouridine | Potency, µM (titrated, usually from 46.1 µM), for inactives: at the highest dose activity change, negative = inhibition, most hits filed as inhibitors | hit rate 2.3% among 330,000 | AID 504467; note: potency is the fitted concentration of half-maximal effect; nearly all actives have a fitted effect of over 55% in size
#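 Luminescence from the luciferase reporter, measured 30 min after ONE-Glo reagent at room temperature, was the read-out. Beforehand, 2,000 cells per well were exposed for 16 hr at 37 °C to 5-fluorouridine together with compound or vehicle.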
# TDP1 inh: TDP1 (human) enzyme inhibition. recombinant TDP1, AlphaScreen DNA substrate cleavage. Potency, µM (top dose mostly 130 µM), for inactives: top-dose activity change, negative = inhibition, hits mostly inhibitors. hit rate 0.28% among 350,000; note: potency is the fitted concentration of half-maximal effect; nearly all actives have a fitted effect of over 40% in size
# Target sequence (Q9NUW8 whole entry, looked up): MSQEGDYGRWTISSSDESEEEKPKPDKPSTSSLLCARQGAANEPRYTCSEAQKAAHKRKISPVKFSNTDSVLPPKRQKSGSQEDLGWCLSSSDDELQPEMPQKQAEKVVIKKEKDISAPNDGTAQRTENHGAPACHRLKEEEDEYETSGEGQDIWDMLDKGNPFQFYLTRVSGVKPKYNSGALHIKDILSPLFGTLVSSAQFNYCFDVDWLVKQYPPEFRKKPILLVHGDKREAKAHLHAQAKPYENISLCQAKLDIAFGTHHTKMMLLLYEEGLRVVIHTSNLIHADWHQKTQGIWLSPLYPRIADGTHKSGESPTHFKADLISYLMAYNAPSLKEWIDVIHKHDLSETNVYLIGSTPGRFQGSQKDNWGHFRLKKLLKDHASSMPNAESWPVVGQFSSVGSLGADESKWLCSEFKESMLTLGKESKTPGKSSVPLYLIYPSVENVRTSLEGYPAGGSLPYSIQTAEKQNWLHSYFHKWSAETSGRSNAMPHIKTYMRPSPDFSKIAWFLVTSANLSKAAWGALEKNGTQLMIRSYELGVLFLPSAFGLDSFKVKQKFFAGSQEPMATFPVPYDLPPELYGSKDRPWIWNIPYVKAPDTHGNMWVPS
#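 Steps: enzyme plus compound, 15 min RT; add biotin/phosphotyrosine-FITC oligonucleotide (15 nM final), react 5 min; add donor/acceptor beads (10 ug/ml final), 10 min; read AlphaScreen. Tdp1 at 1 nM final.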
# DT40 TDP1 CPT: growth inhibition of DT40 Tdp1-/-;hTDP1 cells with camptothecin (screen for TDP1 inhibitors); chicken DT40 Tdp1-/-;hTDP1 cells + 20 nM CPT, ATP luminescence, 48 h; Potency, µM (highest dose often 46.2 µM), without a hit: at the highest dose activity change, negative = growth inhibition, usual class: inhibitors; hit rate 12% among 420,000; note: potency is the fitted concentration of half-maximal effect; nearly all actives have a fitted effect of over 55% in size
#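 Chicken DT40 Tdp1-/- cells stably complemented with human TDP1 were seeded at 400 cells/well in medium containing 20 nM camptothecin, exposed to pin-transferred compounds, and grown at 37 °C for at least 48 hr. Viability was read as ATP luminescence.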
# Giardia kill: kills Giardia lamblia | Giardia lamblia trophozoite viability | activity change, % at 7.66 µM, hits read low | hit rate 0.15% among 340,000; in the data active = activity change below about -80%; inconclusive = between about -30% and that limit;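 note: parasites exposed to compound for two days anaerobically before the ATP read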
#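 ATP-content bioluminescence gauges trophozoite survival. Cells (100/well) receive compound and incubate anaerobically for 48 hrs at 37 deg C; detection reagent follows for 15-30 min at room temperature.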
# TDP1 cell noCPT: qHTS for Inhibitors of human tyrosyl-DNA phosphodiesterase 1 (TDP1): qHTS in cells in absence of CPT | AID 686978, 2013 | DT40 Tdp1-/- hTDP1 cells, no CPT, ATP luminescence, 48 h | hit rate 15% among 420,000 | Potency, µM (highest dose often 46.2 µM), for inactives: top-dose activity change, negative = growth inhibition, usual class: inhibitors; note: potency is the fitted concentration of half-maximal effect; nearly all actives have a fitted effect of over 55% in size
#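 Growth kinetics read by CellTiter-Glo luminescence after ≥48 hr at 37 °C. Cells: DT40 Tdp1-/- stably carrying human TDP1, 400 per well, compound exposure in the absence of CPT (DMSO vehicle).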
# IL1B secr inh: blocks inflammasome-driven IL-1 beta release; hit rate 4.7% among 360,000; AID 743279; activity change, % at 57.5 µM; THP-1 LPS/ATP IL-1B secretion, AlphaLISA, 16 h; hits give low values; in the data active = activity change below about -50%; inconclusive = mostly about -30% to -49%
#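 THP-1 cells pretreated 1 hr with compounds (up to 57.5 uM final), then stimulated with LPS (250 ng/mL final) plus ATP (1.25 mM final); secreted IL-1B measured by AlphaLISA after 16 hr, decreased signal indicating inhibition.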
# * marks the source's active call; other numbers are inactive results; ? = inconclusive; · = no result given; [ ] = another dose, or the depositor's remark. This is a sample that favours compounds with a hit; in the whole collection about 19% have one here. Unless noted, calls come from the whole dose curve; as a rule, active = well fitted curve in the direction sought with a large enough effect; inconclusive = small, poorly fitted or top-dose-only effect, or another doubt; inactive = no such curve, though single readings can be large; an effect the other way counts as inactive or inconclusive. % is set by controls: 0 for no effect and ±100 for the full control effect.
SMILES,ELG1 repair inh,TDP1 inh,DT40 TDP1 CPT,Giardia kill,TDP1 cell noCPT,IL1B secr inh
O=C(Nc1cc(Cl)ncn1)c1ccccc1,·,·,18%,-9,14%,-63*
CCOc1cc(/C=C2/C(=N)N3C=CSC3=NC2=O)ccc1OCCCOc1ccccc1C,?,0%,10µM*,-11,8.2µM*,-2
COc1ccccc1N1CCN(C(c2cccs2)C(C)NC(=O)c2ccncc2)CC1 (stereo not given),14%,·,21µM*,-9,?,4
N#CCOc1nc(N2CCCCC2)nc(N2CCCCC2)n1,?,6%,?,2,-28%,-3
Cn1[nH]c(-c2ccccc2)c(/C=N/O)c1=O,-22%,2%,?,-19,16µM*,0
Cc1[nH]n2c(=O)c3c(nc2c1-c1ccccc1)CCC3,-1%,7%,-15%,-2,-24%,2
CCC(=O)NC(c1cc(Cl)c2cccnc2c1O)c1cccn1C (stereo not given),·,2%,·,·,·,·
CN(CCc1ccccc1)C(=O)c1ccc(NC(=O)Cc2ccc(NC(=O)C3CCN(C(=O)C4CCC4)CC3)cc2)cc1,·,·,?,3,10µM*,?
O=c1c(Cc2ccccc2)c(O)ccn1C1CCCCCCC1,0%,-5%,-22%,-1,-8%,-2
N#C/C(=C\c1cccs1)C(=O)Nc1nccs1,?,3%,?,-3,2.9µM*,2
NC(=O)C1CCN(c2ccc3c(c2)S(=O)(=O)c2ccccc2C3=O)CC1,·,·,?,-9,-3%,-4
CS(=O)(=O)Nc1ccc(C2=NN(C(=O)c3cccc(F)c3)C(c3cccs3)C2)cc1 (stereo not given),16µM*,·,?,11,?,-28
Oc1ccc(NCc2cccs2)cc1,0%,2%,?,8,13µM*,9
COc1ccccc1-n1cc(C(=O)NCCN2Cc3ccccc3OC(c3ccsc3)C2)cn1 (stereo not given),·,·,6%[9.04 µM],·,-27%,·
CCC(CC)c1nnc(NC(=O)c2cc(C(=O)OC)cc([N+](=O)[O-])c2)s1,-18%,3%,8%,-24,-15%,-8
O=C(CN(c1ccc(F)cc1)S(=O)(=O)c1ccccc1)N1CCOCC1,·,·,-3%,0,-9%,2
C[C@H](O)C#Cc1cnc2c(c1)C(=O)N([C@H](C)CO)C[C@@H](C)[C@H](CN(C)C(=O)Nc1ccc(C(F)(F)F)cc1)O2,·,·,12µM*,·,7.3µM*,?
COc1ccc(C)cc1N(CC(=O)Nc1cccnc1)S(=O)(=O)c1ccc(C)cc1,-19%,4%,?,-14,?,-1
CCN(C(=O)COc1ccc2ccc(=O)oc2c1)C1CCCCC1,0%,-3%,-10%,11,-21%,16
CCOC(=O)c1ccc(NC(=O)CSc2ccc(-c3sc(C)nc3C)nn2)cc1,·,-1%,?,·,?,·
Cn1cccc1/C=C1\CCC/C(=C\c2cccn2C)C1=O,?,12%,?,-28,29µM*,?
CC(O)Cc1nsc(NC(=O)c2ccc(Br)o2)n1 (stereo not given),6%,-2%,4.1µM*,-11,2.3µM*,7
CCOC(=O)C1=C(c2ccccc2)NC(SCC(=O)NC2CCCCC2)=C(C#N)C1c1ccco1 (stereo not given),18µM*,2%,6%,2,2%,-55*
N#Cc1nc(COc2ccc(-c3ccccc3)cc2)oc1N1CCC(C(N)=O)CC1,·,4%,13µM*,3,18µM*,·
[O-]/[N+](=C\c1ccco1)c1ccc(Cl)cc1,?,4%,?,-2,?,-3
CCO[C@@H]1OC(C(=O)N2CCN(Cc3ccccc3)CC2)=C[C@H](c2csc3ccccc23)[C@H]1CCCO,-28%,3%,13µM*,14,29µM*,-54*
NC(Cc1ccccc1)c1csc(Nc2ccc(C(=O)NCCCO)cn2)n1 (stereo not given),·,·,?,·,?,-4
